hgDAF-12 ag = agonists of H. glycines DAF-12 nuclear receptor | HEK293 GAL4-hgDAF12 UAS-luciferase reporter, agonist luminescence; normalized to butyrate control | activation, % at 6.8 µM | actives 1.8% (n = 370,000) | AID 687014;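 active = activation above a cutoff set at the mean of all screened compounds plus 3 SD, cut at about 10% in these data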;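 also: 0% = DMSO wells and 100% = sodium butyrate wells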
DAX1 inh-1 = inhibitors of human orphan nuclear receptor DAX1 (NR0B1). P51843. HEK293 Gal4-DAX1 luciferase reporter, luminescence. inhibition, % at 6.75 µM. actives 0.99% (n = 340,000). AID 504766;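 active = inhibition above the mean over all tested compounds plus 3 SD, cut at about 4.2% in these data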;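 also: 0% = DAX1-transfected cells with DMSO and 100% = empty-vector control cells with DMSO; inhibition shows as a rise in luminescence from relieved DAX1 repression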
Target sequence (P51843 207-470 limits assumed): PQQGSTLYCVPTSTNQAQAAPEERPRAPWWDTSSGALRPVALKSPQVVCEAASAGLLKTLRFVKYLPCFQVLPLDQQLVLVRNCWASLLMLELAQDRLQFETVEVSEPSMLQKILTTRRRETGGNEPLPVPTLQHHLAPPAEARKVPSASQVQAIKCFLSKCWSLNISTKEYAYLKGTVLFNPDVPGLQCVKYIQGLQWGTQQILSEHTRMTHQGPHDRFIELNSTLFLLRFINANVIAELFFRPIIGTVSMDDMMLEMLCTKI
hcDAF-12 act = H. contortus DAF-12 activation, primary screen; activation, % at 6.8 µM; HEK293 hcDAF-12 lit1-tk-luc reporter, luminescence; 0% DMSO, 100% Δ7-dafachronic acid; actives 1.4% (n = 370,000); AID 652067;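 active = activation above the mean of all tested compounds plus 3 SD, cut at about 5.5% in these data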;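 also: 100% = response to 3 µM Δ7-dafachronic acid high control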
ssDAF-12 act = activators of S. stercoralis DAF-12 nuclear receptor; actives 1% (n = 370,000); HEK293 ssDAF-12/GRIP1 lit1-tk-luc reporter, luminescence; % of 3 µM dafachronic acid response; activation, % at 6.8 µM;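 active = activation above the mean over all tested compounds plus 3 SD, cut at about 0.9% in these data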;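 also: 0% = DMSO-only wells and 100% = 3 µM delta7-dafachronic acid wells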
DAX1 inh-2 = DAX1 (NR0B1) inhibition, primary screen; AID 652010; actives 1.1% (n = 370,000); HEK293T StAR-luciferase reporter, SF-1/DAX-1 repression relief; inhibition, % at 6.8 µM;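 active = inhibition above the mean over all tested compounds plus 3 SD, cut at about 3.6% in these data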;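 also: 0% = DAX-1 cells with DMSO and 100% = cells lacking DAX-1 with DMSO; higher inhibition means more luminescence from relief of DAX-1 repression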
Rev-erbA mod = modulates human Rev-erb alpha binding to DNA. P20393. Rev-erbα–FITC-DNA binding, fluorescence polarization, 90 min. activity, % at 10 µM. actives 0.79% (n = 370,000);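 active = activity above about 14%, limit read from the data; passing the limit was not always enough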;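 also: 0% = DMSO wells with 35 nM protein and 100% = DMSO wells with 750 nM protein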
hgDAF12 conf = hgDAF-12 agonism, confirmation assay. shares compounds with hgDAF-12 ag. HEK293 GAL4-hgDAF12 luciferase reporter, agonist mode; percent of butyrate response. activation, % at 6.8 µM. actives 80% (n = 3,300). AID 743050;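 active = mean activation over triplicate wells above the hit cutoff derived from the earlier primary screen, cut at about 11% in these data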;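 also: 0% = DMSO low control and 100% = 2 mM sodium butyrate high control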
LXRb DAF12 ctr = LXR-beta agonism as DAF-12 counter-screen; AID 743051; activation, % at 6.8 µM; shares compounds with hgDAF-12 ag; HEK293 Gal4-LXR luciferase reporter, 24 h; 3,300 tested, under 10 active;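 active = mean activation of the triplicate above a set limit carried over from the primary screen, none filed active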
Target sequence (P55055 whole entry, looked up, the tested form may be a part): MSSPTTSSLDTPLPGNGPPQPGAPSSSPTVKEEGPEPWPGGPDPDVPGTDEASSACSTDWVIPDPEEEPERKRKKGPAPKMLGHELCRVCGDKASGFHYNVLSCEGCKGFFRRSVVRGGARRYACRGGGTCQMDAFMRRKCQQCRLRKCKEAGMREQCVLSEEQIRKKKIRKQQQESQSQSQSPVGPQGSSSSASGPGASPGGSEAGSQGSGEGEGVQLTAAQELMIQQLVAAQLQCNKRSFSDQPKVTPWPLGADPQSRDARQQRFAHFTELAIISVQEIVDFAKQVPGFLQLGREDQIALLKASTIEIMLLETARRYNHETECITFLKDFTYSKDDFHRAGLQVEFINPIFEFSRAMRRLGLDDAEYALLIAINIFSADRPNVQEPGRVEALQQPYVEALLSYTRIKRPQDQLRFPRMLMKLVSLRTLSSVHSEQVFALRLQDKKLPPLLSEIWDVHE
Active calls of the source: *; nt = no result shown. Only some compounds are listed: those with a hit (about 4.8% of all), similar ones and a draw of the others.

SMILES | hgDAF-12 ag | DAX1 inh-1 | hcDAF-12 act | ssDAF-12 act | DAX1 inh-2 | Rev-erbA mod | hgDAF12 conf | LXRb DAF12 ctr
COC(=O)C1CN(C2CC2)CCS(=O)(=O)N1Cc1cn(Cc2ccccc2)nn1 (stereo not drawn) | 1 | nt | -1 | -1 | -1 | 1 | nt | nt
CCOC(=O)Cn1cc(CN2C(C(=O)OC)CN(C3CC3)CCS2(=O)=O)nn1 (stereo not drawn) | 4 | nt | -2 | -1 | 0 | -1 | nt | nt
CCN(C)c1nc(C)nc2c1nnn2Cc1ccccc1 | 0 | nt | -1 | -1 | 1 | 3 | nt | nt
COc1ccc(O)c(C(=O)CC(=O)c2ccccc2C)c1 | 23* | 4.8* | 3 | 0 | 1 | 1 | 10 | 1
Nc1ccc(-c2nc3ccc([N+](=O)[O-])cc3[nH]2)cc1 | 16* | 2 | 2 | 0 | 4.3* | 7 | 15* | 1
COc1ccc2nc(SCc3cccc(C)c3)nc(C)c2c1 | 15* | 1 | 1 | -1 | 1 | 5 | 14* | 0
O=C(CNC(=O)c1ccc(-c2ccccc2)cc1)OCc1ccc(Br)cc1 | 13* | 0 | 2 | 0 | 0 | 0 | 6 | 0
COc1ccccc1C(=O)COC(=O)c1ccc(N(C)C)cc1 | 16* | 4.5* | 5 | 0 | 3 | 0 | 13* | 1
O=C(Nc1ccc2c(c1)OCO2)N1CCN(Cc2ccco2)CC1 | 20* | 0 | 4 | 1 | 3 | -5 | 14* | 1
O/N=C/c1ccc(OCc2ccccc2)c(Br)c1 | 16* | 1 | 3 | 0 | 1 | 2 | 22* | 1
Brc1ccc(-c2csc(N3CCNCC3)n2)cc1 | 0 | nt | 3 | -2 | nt | 0 | nt | nt
S=C(Nc1ccccc1Cl)OCCN1CCCC12CCC(c1ccccc1)CC2 (stereo not drawn) | 1 | nt | -1 | -1 | nt | 3 | nt | nt
Cc1cccc(NC(=S)NNC(=O)c2sccc2C)c1 | 13* | 3 | 3 | 0 | 2 | 1 | 6 | 0
CC(=O)Oc1ccc2occ(C(=O)c3cccs3)c2c1 | 14* | 0 | 4 | -1 | 3 | 1 | 11* | 0
O/N=C/c1ccc(OCc2ccccc2)c(Cl)c1 | 15* | 5.0* | 4 | 1.4* | 2 | -4 | 13* | 1
COc1ccc(N2CCN(CCCNC(=O)Cn3c(=O)c4cccn4c4cccnc43)CC2)c(OC)c1 | 1 | nt | 1 | -1 | nt | -2 | nt | nt
COc1ccc(/C=C/C(=O)Nc2ccccc2)cc1OC | 17* | 0 | 2 | 0 | 3 | -2 | 10 | 0
O=C(N/N=C/c1ccccn1)c1c[nH]c2ccccc12 | 15* | 3 | 4 | 0 | 1 | 1 | 13* | 1
O=C1c2ccccc2C(=O)N1CCCCCCc1ccccc1 | -1 | 0 | -1 | -1 | 2 | 0 | nt | nt
Cc1cc(C)nc(N2CCC(C(=O)N(C)CCc3ccccc3)CC2)n1 | 0 | nt | -2 | -1 | -2 | -6 | nt | nt
COc1ccc(/C=N/Nc2nccnc2Cl)c(OC)c1 | 21* | 2 | 2 | 0 | 3 | -1 | 13* | 0
COc1ccc(-c2ccc(C(=O)Nc3cccc(F)c3)c3occc23)c(C)c1 | 14* | nt | 4 | 0 | 3.7* | -1 | 6 | 1
C/C(=N\Nc1ccc([N+](=O)[O-])cc1)c1ccco1 | 15* | 4.8* | 3 | 0 | 1 | 8 | 15* | 1
CC(C)Cc1cc(C(=O)NCc2cccs2)no1 | 19* | 3 | 2 | 1 | 4.3* | -1 | 13* | 0
CCn1c(SCC(=O)Nc2ccccc2-c2ccccc2)nnc1-c1ccc(Cl)cc1 | 0 | nt | -2 | -1 | 0 | -4 | nt | nt
SMILES | hgDAF-12 ag | DAX1 inh-1 | hcDAF-12 act | ssDAF-12 act | DAX1 inh-2 | Rev-erbA mod | hgDAF12 conf | LXRb DAF12 ctr
O=C(Cc1ccccc1)Nc1ccc2c(c1)OC1(CCCC1)O2 | 14* | 0 | 1 | 0 | 4 | 1 | 15* | 0
C[C@@H]1CN(c2ccc(N3CCN(C(=O)OC(C)(C)C)C[C@@H]3C)cc2C#N)CCN1Cc1ccccc1 | -2 | nt | -2 | 0 | -2 | -1 | nt | nt
CC(=O)C1=C(C)N(Cc2ccc(F)cc2)C(=S)NC1c1ccccc1 (stereo not drawn) | 2 | nt | 0 | -1 | 1 | 3 | nt | nt
C[C@H](O)[C@@H]1CN2CCc3ccc(-c4ccc5c(c4)OCO5)cc3[C@@H]2C[C@@H]1N(C)C(=O)c1cccc(Cl)c1 | 3 | nt | -2 | -1 | 0 | 3 | nt | nt
CC(=NN1CCN(c2ccccn2)CC1)c1ccccc1O | 4 | nt | -2 | -1 | 0 | -6 | nt | nt
CC(OC(=O)c1cccnc1Cl)C(=O)Nc1ccc2c(c1)OCCO2 (stereo not drawn) | -1 | -1 | -1 | -1 | 0 | 3 | nt | nt
COc1ccc2c(c1)[C@@]1(OCCC=C[C@H]1C)C(=O)N2Cc1ccccc1C(F)(F)F | 1 | nt | -2 | -1 | 0 | -2 | nt | nt
Cc1ccc(NC(=O)c2cc(C)on2)cc1 | 15* | 0 | 0 | -1 | 2 | 7 | 10 | 0
CN1CCSc2ccc(C(=O)Nc3ccc(Cl)cc3)cc21 | 18* | 7.0* | 4 | -1 | 2 | 7 | 17* | 1
Cc1ccc(C)c(-c2nc3cc(N)ccc3o2)c1 | -7 | -2 | -5 | -2 | -1 | 5 | nt | nt
COc1c(O)ccc(/C=N/NC(=O)c2ccc3c(c2)OCCO3)c1[N+](=O)[O-] | 15* | 3 | 2 | 0 | 2 | -6 | 9 | 0
O=c1oc2ccccc2cc1-c1cn2cccnc2n1 | 14* | 1 | 4 | 0 | 4.1* | 3 | 18* | 1
Cc1noc(C)c1S(=O)(=O)N(C)C[C@@H]1OCc2cnnn2CCCC(=O)N([C@@H](C)CO)C[C@@H]1C | -1 | nt | -2 | -1 | 0 | 8 | nt | nt
Clc1ccc(-c2ccc(/C=N/Nc3nncc(-c4ccccc4)n3)o2)cc1 | 0 | -1 | -1 | -1 | 0 | 3 | nt | nt
COc1ccc(NC(=O)c2ccccn2)cc1 | nt | -2 | nt | nt | nt | nt | nt | nt
CCn1c(O)c(C=Nc2ccccc2)sc1=S | 16* | nt | 3 | 0.9* | 3 | -3 | 18* | 1
O=C(Nc1ccc(-c2nc3cccnc3s2)cc1)C1CCCO1 (stereo not drawn) | 6 | -4 | 1 | 0 | 2 | -1 | nt | nt
Clc1cccc(Cc2c(-c3ccccc3)nc3c4ccccc4ccn23)c1 | 0 | nt | 0 | 0 | 1 | 2 | nt | nt

Source: PubChem BioAssay (several laboratories)
